Compound activity as filed in PubChem.
E coli growth-1: counter-screen for AddAB inhibitors: E. coli growth inhibition | E. coli V3065 growth, OD600 absorbance, 18 h | inhibition, % at 11.9 µM | 330,000 compounds, 0.27% hits | AID 449728;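 active means inhibition above the campaign's mean inhibition across all tested compounds plus 3 SD, cut at about 9.9% in these data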;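 further: uninfected addAB+ strain grown without phage in ampicillin broth; 0% = DMSO wells and 100% = ciprofloxacin 0.95 µg/ml wells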
AddAB inh: less growth of phage-infected E. coli with AddAB; E. coli expressing H. pylori AddAB, absorbance growth; inhibition, % at 11.9 µM; 330,000 compounds, 0.29% hits; AID 435030; in the data active means inhibition above about 12%;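 further: 0% = vehicle wells of infected cells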
phage Ecoli inh: E. coli growth loss with phage present; 360,000 compounds, 0.26% hits; inhibition, % at 11.9 µM; growth absorbance; in the data active means inhibition above about 11%
Calb FLC: affects C. albicans growth with fluconazole. C. albicans CaCi-2 (fluconazole-resistant clinical isolate) + fluconazole, Alamar Blue growth, 48 h. growth inhibition, % (test concentration not listed). 300,000 compounds, 0.57% hits;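 active means growth inhibition above about 58% in most replicates, limit read from the data, passing the limit was not always enough; inconclusive means exactly half the replicates above a set limit; inactive means most replicates below a set limit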;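 further: all wells also contain fluconazole at 8 µg/ml as a sub-toxic cotreatment; 0% = median of DMSO wells and 100% = median of geldanamycin control wells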
Tat transport: inhibitors of E. coli Tat protein transport | AID 488895 | 340,000 compounds, 0.036% hits | E. coli MC4100 TorA-mCherry Tat export, fluorescence | inhibition, % at 10 µM;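 active means mean replicate inhibition at least 50% and at least half of replicates individually reaching 50%; inconclusive means only one of the two criteria met; inactive means neither criterion met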;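 further: exported cargo escapes ClpAP degradation while cytoplasmic cargo is degraded and loses fluorescence; 0% = median of neutral control wells and 100% = median of NaSCN control wells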
E coli growth-2: E. coli growth inhibition; Escherichia coli growth, OD600, 23 h; active compounds read low; OD600 absorbance (test concentration not listed); 330,000 compounds, 0.21% hits;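 active means OD600 absorbance below the run mean of sample wells minus 3.6 SD, in any replicate, cut at about 0.56 in these data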
* hit, by the source's call; ? = inconclusive; · = no result shown. This is a sample that favours compounds with a hit; in the whole collection about 0.9% have one here.

SMILES	E coli growth-1	AddAB inh	phage Ecoli inh	Calb FLC	Tat transport	E coli growth-2
CC(C)(C)NC(=O)NC(=O)CN1CCCc2ccccc21	0	2	0	114*	-4	0.69
Cc1cccc(N2C(=O)CS/C2=N\NC(=O)c2ccc(Br)cc2)c1C	13*	12	11	1	-13	·
Nc1ccc(C(=O)N/N=C\c2ccc(OC(=O)c3ccccc3Cl)cc2)cc1	-1	1	-1	79*	-1	·
Cc1ccc(-n2c(O)c(C=Nc3ccccc3-c3n[nH]c(=S)[nH]c3=O)c3ccccc3c2=O)cc1C	·	·	2	100*	?	0.67
CCN(CC)CCNS(=O)(=O)c1ccc(C(=O)NN)cc1	0	0	2	-4	-5	0.69
Cc1ccc(S(=O)(=O)c2c(N)n(N=Cc3ccco3)c3nc4ccccc4nc23)cc1C	·	·	·	·	·	0.74
N/C(=N\OC(=O)Nc1ccccc1)c1ncc([N+](=O)[O-])s1	9	12	5	-11	-15	·
Cc1ccc(S(=O)(=O)N=C2NC(=O)C(=Cc3cccnc3)S2)cc1	·	·	·	·	·	0.69
O=C(c1ccc(C(=O)N2CCCc3ccccc32)s1)N1CCCc2ccccc21	-2	-1	4	114*	20	0.69
CC(NC(=O)Nc1ccccc1F)C(C)(C)C (stereo not drawn)	-1	-1	5	58*	-3	0.65
Cc1ccc(-n2c(C)cc(/C([O-])=C(/C(=S)Nc3ccc(F)c(Cl)c3)[n+]3ccccc3)c2C)cc1	1	1	5	110*	0	0.71
CCCC=NNC(=O)c1ccccc1O	·	·	·	·	·	0.68
Cc1cnc(CNC(=O)c2ccc3oc(C(C)C)nc3c2)[nH]1	3	4	4	7	13	0.7
Cc1cc(N/N=C2\CC(C)CC(C)(C)C2)nc2ccccc12 (stereo not drawn)	0	1	2	87*	-16	·
Cc1nn(-c2ccccc2)c(C)c1C=NNC(=O)CSc1nnc(SCc2ccc(Cl)cc2)s1	·	·	·	·	·	0.75
c1ccc(-c2nnc(SCc3ccncc3)o2)cc1	·	·	2	·	·	·
CC(=NNC(=O)c1nn(C)cc1Br)c1ccc(NC(=O)c2ccncc2)cc1	·	·	·	·	·	0.65
CC1CCN(C(=O)Cn2c3ccccc3c3nc4n(c(=O)c32)CCS4)CC1	2	4	3	91*	-4	0.69
O=C(CN1C(=O)c2ccccc2C1=O)Nc1ccccc1	1	1	3	-3	5	0.65
COc1cc(C=C(C#N)C(=O)c2ccc(O)c(O)c2)cc(I)c1O	·	·	·	·	·	0.66
Cc1ccc([N+](=O)[O-])cc1NC(=O)C1CCN(S(C)(=O)=O)CC1	3	5	2	-5	3	0.71
CC(C)c1ccc(C(=O)NNC(=O)C2C3CCC(C3)C2C(=O)O)cc1 (stereo not drawn)	0	2	·	12	·	·
CC(C)C(NC(=O)c1ccc2c(c1)OCO2)C(=O)NN=Cc1ccco1 (stereo not drawn)	·	·	·	·	·	0.66
COc1cccc(OCc2nc3ccccc3c(=O)n2N)c1	2	2	·	108*	6	0.66
CCOC(=O)C1CCCN(c2cc(C)nc3cc(-c4ccc(F)cc4)nn23)C1 (stereo not drawn)	1	0	-1	104*	5	0.62
SMILES	E coli growth-1	AddAB inh	phage Ecoli inh	Calb FLC	Tat transport	E coli growth-2
NC(=O)c1cc2ccccc2oc1=NNC(=O)c1cccc(F)c1	·	·	·	·	·	0.67
COc1cc(NC(=S)N2CCN(S(=O)(=O)c3ccccc3)CC2)cc(OC)c1	·	·	3	122*	14	0.71
Cc1ccc2nc(-c3ccccn3)c(Nc3ccccc3C)n2c1	1	1	-2	30	-28	0.5*
O=C(NNc1ccc(Cl)cc1)C1CCC1	2	2	2	85*	-6	0.69
N#CCCn1cc(C=C2NC(=S)N(c3ccccc3)C2=O)c(-c2ccc(-c3ccccc3)cc2)n1	·	·	·	·	·	0.72
C(=N\NC1=Nc2cccc3cccc1c23)/c1ccccn1	·	·	8	94*	-3	·
CO[C@@]1(NC(=O)CSCC#N)C(=O)N2C(C(=O)O)=C(CSc3nnnn3C)CSC21 (stereo partly drawn)	·	·	·	·	·	0.6
CN(C)c1nc(-c2ccccn2)nnc1-c1ccccc1	8	5	6	-2	9	0.66
CC[C@@H](C(=O)[C@@H](C)[C@@H](O)[C@H](C)[C@@H]1O[C@@H]([C@@H](CC)C(=O)O)CC[C@@H]1C)[C@H]1O[C@]2(C=C[C@@H](O)[C@]3(CC[C@@](C)([C@H]4CC[C@](O)(CC)[C@H](C)O4)O3)O2)[C@H](C)C[C@@H]1C	·	·	12*	·	9	·
Cc1ccc(C=NNC(=O)c2ccc(OC3CCCC3)cc2)o1	·	·	·	·	·	0.72
CCN(CC)S(=O)(=O)c1ccc(NN=Cc2cc(OC)ccc2O)nc1	·	·	·	·	·	0.71
CNCC(Cc1ccccc1)NCC(CC1CCCCC1)NCCCc1ccccc1 (stereo not drawn)	·	·	·	·	·	0.47*
Cc1ccc(C(=O)NNC(=O)c2cc3ccccc3cc2O)cc1	-1	11	7	91*	-11	0.66
CCC(=O)NC(=S)Nc1ccc(NC(=O)c2ccco2)cc1	2	4	1	6	-5	0.64
CCOc1cc(C(N)=O)cc(Cl)c1OCc1ccccc1	0	3	4	112*	4	0.66
O=[N+]([O-])CC(c1ccccc1)c1c[nH]c2ccccc12 (stereo not drawn)	0	0	1	0	·	0.66
CC(=O)n1cc(C=NNC(N)=S)c2ccccc21	·	·	·	·	·	0.71
COc1ccc(C)cc1NC(=O)C(Sc1nnnn1C)c1ccccc1 (stereo not drawn)	2	3	3	95*	-3	0.73
O=C(Cn1c2ccc(F)cc2c2nc3n(c(=O)c21)CCS3)Nc1ccc(Cl)cc1F	-1	2	-1	3	7	0.71
OC(CNCC(c1ccc(Cl)cc1Cl)c1c[nH]c2ccccc12)c1ccccc1 (stereo not drawn)	-3	-1	4	11	-15	0.45*
C=CCN(CC=C)c1cnn(-c2nc3ccccc3[nH]2)c(=O)c1Cl	-2	0	1	-1	-4	0.73
CC(=NNC(=O)Cc1cc(=O)[nH][nH]1)c1ccc([N+](=O)[O-])cc1	·	·	·	·	·	0.7
CCc1ccc(/C(C)=N\Nc2ccc([N+](=O)[O-])cc2)cc1	2	4	3	129*	-5	·
O=C(Nc1sc2c(c1C(=O)c1ccc(Cl)cc1)CCCC2)c1cccnc1	-3	3	3	84*	5	0.76
NC(=S)N/N=C/c1c(O)ccc2ccccc12	2	2	1	-11	-4	·
Cc1noc(NS(=O)(=O)c2ccc(N/C=C/C(=O)c3ccc(F)cc3)cc2)c1C	5	6	8	11	-8	0.71
O=C(Nc1cccnc1)Nc1cc(Cl)cc(Cl)c1	4	4	10	11	-11	0.5*
CC1(C)CC(=O)/C(=C(\O)CCCN2C(=O)c3ccccc3C2=O)C(=NC(C)(C)C)C1	·	·	·	·	·	0.7
